Source: PubChem BioAssay (National Center for Advancing Translational Sciences (NCATS))
Hits are enriched below; roughly 11% of the tested compounds scored in any of these assays.
hNpr1 antagonist = human Npr1 receptor antagonism; HEK293 hNpr1 GloSensor cGMP, ANP-stimulated luminescence; Potency, µM (doses to about 46.3 µM), for inactives: at the top dose activity change, negative = inhibition, usual class: inhibitors; actives 1.6% (n = 76,000); calls by dose curve; note: nearly all actives have a fitted effect of over 60% in size
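Compound pre-incubated 30 min at room temperature on GloSensor-loaded HEK293 cells stably carrying hNpr1 and the pGS-40F cGMP biosensor. Stimulation uses hNppA at 0.1 nM final; luminescence is taken at baseline and 20 min post-agonist.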
HEK293 tox = HEK 293 cell cytotoxicity; HEK 293 viability, ATP luminescence (CellTiter-Glo), 48-72 h; Potency, µM (top dose mostly 115 µM), inactives show top-dose activity change, negative = cytotoxicity, usual class: inhibitors; actives 6.6% (n = 94,000); AID 1345083; note: nearly all actives have a fitted effect of over 60% in size
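HEK 293 cells seeded at 250 cells/well were exposed to compound for 48 or 72 hr at 37 degree Celsius. Viability taken as ATP content by CellTiter-Glo luminescence.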
FLuc inh = Photinus pyralis luciferase inhibition | P08659 | purified P. pyralis luciferase, luminescence, biochemical | Potency, µM (top dose mostly 115 µM), hits mostly inhibitors | actives 2.5% (n = 76,000) | AID 1347043; note: nearly all actives have a fitted effect of over 65% in size
Target sequence (P08659 whole entry, looked up): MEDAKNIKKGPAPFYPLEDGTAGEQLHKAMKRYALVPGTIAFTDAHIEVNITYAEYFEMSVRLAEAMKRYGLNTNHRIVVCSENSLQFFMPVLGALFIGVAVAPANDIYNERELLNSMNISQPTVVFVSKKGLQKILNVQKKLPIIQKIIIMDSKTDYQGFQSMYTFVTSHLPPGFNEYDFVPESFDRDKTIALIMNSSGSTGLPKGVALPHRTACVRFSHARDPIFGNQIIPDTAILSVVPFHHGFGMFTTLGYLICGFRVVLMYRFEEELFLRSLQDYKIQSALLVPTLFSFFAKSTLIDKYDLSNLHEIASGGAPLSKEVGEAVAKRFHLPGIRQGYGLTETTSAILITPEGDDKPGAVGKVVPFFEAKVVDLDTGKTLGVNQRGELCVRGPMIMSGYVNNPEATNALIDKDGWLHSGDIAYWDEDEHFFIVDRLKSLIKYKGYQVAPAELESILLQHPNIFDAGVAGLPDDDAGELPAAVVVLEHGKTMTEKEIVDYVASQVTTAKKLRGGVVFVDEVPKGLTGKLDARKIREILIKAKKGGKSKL
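FLuc 10nM, D-luciferin 10uM, ATP 10uM, Mg acetate 10mM, Tris acetate pH 7.5, Tween/BSA; cpd qHTS; enzyme added last; CCD luminescence.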
NIH3T3 tox = kills NIH 3T3 cells | actives 4.3% (n = 94,000) | Potency, µM (doses to about 96.7 µM), for the others: top-dose activity change, negative = cytotoxicity, hits mostly inhibitors | NIH 3T3 viability, CellTiter-Glo ATP luminescence, 48-72 h | AID 1345082; note: nearly all actives have a fitted effect of over 55% in size
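First NIH 3T3 cells are plated at 400 cells/well; next compound is pinned in; then plates incubate 48 or 72 hr at 37 °C; finally CellTiter-Glo is added and luminescence read after 10 min.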
* hit, by the source's call; i = inactive; ? = inconclusive; nt = not tested or not shown; [ ] = another dose, or the depositor's remark. Unless noted, calls come from the whole dose curve; as a rule, active = well fitted curve in the direction sought with a large enough effect; inconclusive = small, poorly fitted or top-dose-only effect, or another doubt; inactive = no such curve, though single readings can be large; an effect the other way counts as inactive or inconclusive. % is set by controls: 0 for no effect and ±100 for the full control effect; potency is the fitted concentration of half-maximal effect.

SMILES	hNpr1 antagonist	HEK293 tox	FLuc inh	NIH3T3 tox
CSCCC(=O)N1CCCC(CCc2ccccc2F)C1 (centres undefined)	-3.9%	?	i	39.8µM*
CC1=C[C@@H](CNc2ccccn2)[C@H](C(C)C)C[C@H]1Cc1nnc(-c2ccc(C)cc2)o1	?	35.5µM*	i	39.8µM*
Cc1cc(C)cc(-c2ccc(CN3CCCC3C(=O)NCCc3ccc(F)cc3)cc2)c1 (centres undefined)	nt	44.7µM*	nt	?
CC1=C[C@@H](CNC(=O)c2ccc(C#N)cc2)[C@H](C(C)C)C[C@H]1Cc1nnc(-c2ccncc2)o1	?	?	i	?
N[C@@H]1CCN(Cc2ccccc2OCc2ccc(Cl)cc2)C[C@H]1O	0.0%	22.4µM*	i	28.2µM*
O=C(c1ccccn1)N1CCC(c2cc(-c3ccccc3)n[nH]2)CC1	0.7%	?	i	-17.4%
CC(C)C[C@@H]1N[C@H](C(=O)NCc2ccccc2Cl)Cc2c[nH]c3cccc1c23	-20.4%[70.6 µM]	28.2µM*	i	31.6µM*
Cc1ccc(C2=NC3(CCN(C(=O)CCc4ccccc4)CC3)ON2)cc1	-3.5%	-24.2%	i	-21.7%
CCCCCNc1ncnc2c1CN(c1cccnc1)C(=O)CN2C	nt	4.5%	nt	-9.8%
CN(C)CC(C)(C)NC(=O)c1csc2nc(-c3cccc(C(F)(F)F)c3)cn12	-8.7%	44.7µM*	i	?
COCC(=O)Nc1ccc(-c2noc([C@@H]3CCCN3Cc3cc4ccccc4o3)n2)cn1	-3.3%[70.6 µM]	70.8µM*	i	?
COc1ccc(C(=O)N2CCC3(CC2)COc2ccccc2C(=O)N3)cc1	-5.6%	-3.9%	i	-2.8%
COCC1CN(C(C)=O)CC12CCN(Cc1cccc(Br)c1)CC2 (centres undefined)	-18.9%	79.4µM*	i	-17.8%
O=C(C1CCCC1)N1CC2(CCN(C3COC3)CC2)Cc2ccccc21	nt	-10.1%	nt	?
CC(=O)N1CCC2(CC1)CN(C(=O)Cc1csc(N)n1)Cc1ccccc1O2	nt	i	nt	i
CC(=O)NC[C@H]1CCN(S(=O)(=O)c2ccc3c(c2)CCC3)C[C@H]1N(C)C	5.9%	-29.7%	i	-13.4%
COc1cccc(CN2Cc3nc(-c4cn[nH]c4)ccc3OCC2=O)c1	-1.9%[70.6 µM]	?	i	35.5µM*
COc1cccc(-c2nc3cc4c(cc3cc2CN2CCSCC2)OCO4)c1OC	0.4%	22.4µM*	i	?
O=C(NC1CCCC1)c1cccc2c1CCN2S(=O)(=O)c1ccccc1F	?	?	i	35.5µM*
COc1ccc(-c2cn3cc(C(=O)NCc4ccc(Cl)cc4)nc3s2)cc1	nt	-22.0%	nt	-10.5%
Cc1ccc(NC(=O)c2ccc3c(c2)N(C)C2CCCCCN2C3=O)cc1F (centres undefined)	0.0%	31.6µM*	i	?
Cc1cn2c(=O)cc(CN3CC[C@@](C)(O)[C@@H](O)C3)nc2s1	-5.2%	-23.9%	i	-18.8%
CCOc1ccc(CC(=O)NC2CCN(c3cc(-c4ccc(F)cc4)[nH]n3)C2)cc1OCC (centres undefined)	-20.0%	?	i	?
c1ccc(CN2CCNc3cnc(Nc4ccc(N5CCOCC5)cc4)cc3C2)cc1	?	70.8µM*	?	39.8µM*
Cn1cccc1C(=O)N1CCCCCCNC(=O)[C@@H]2CCC[C@@H]21	6.6%	?	i	-11.9%
SMILES	hNpr1 antagonist	HEK293 tox	FLuc inh	NIH3T3 tox
CNC(=O)CCn1ncc2cc(OC3CCc4cccc(-c5cccc(CO)c5)c43)ccc21 (centres undefined)	-1.3%[70.6 µM]	79.4µM*	?	?
CNC(=O)N1CCc2c(sc3ncnc(N(C)C)c23)C1	-6.6%	-0.8%	i	?
COCCNC(=O)c1cc(-c2ccccc2OC)c2nncn2n1	nt	i	nt	-1.7%[138 µM]
CN1c2cc(C(=O)Nc3ccc4c(c3)OCCO4)ccc2C(=O)N2CCCCCC21 (centres undefined)	-5.5%	?	12.6µM*	?
O=C(N[C@H]1CO[C@H]2[C@@H]1OC[C@@H]2Nc1nccc(-c2ccc(-c3ccccc3)cc2)n1)C1CC1	?	?	i	-9.1%
COc1cc(NC(=O)c2cc3n(n2)CC(c2ccc(Cl)cc2)OC3)cc(OC)c1OC (centres undefined)	-21.8%	44.7µM*	i	?
O=[S+]1([O-])NC2(CCN(Cc3ccncc3)CC2)CNc2ccccc21	4.6%	-3.1%	i	-23.0%
O=C(C1CCCN([S+](=O)([O-])c2cccc(C(F)(F)F)c2)C1)N1CCCC(c2nc3ccncc3[nH]2)C1 (centres undefined)	nt	44.7µM*	nt	?
Cc1ccc(-c2ccccc2CN)c(C)c1	nt	112µM*	nt	100µM*
COc1ccccc1C(=O)N1CCCn2nc(C)c(-c3ccccc3N3CCCC3)c21	-11.0%[70.6 µM]	56.2µM*	i	?
O=C1CC(c2ccccc2)N(C(=O)C2CC2)CCCN(C(=O)Cc2c[nH]c3ccccc23)CCN1 (centres undefined)	8.1%	0.5%	i	-0.1%
O=C(c1ccc(-c2cccs2)cc1)N1CCC(N[S+](=O)([O-])c2ccccc2)CC1	nt	44.7µM*	nt	?
Cc1noc(C)c1-c1cc2cc(CN(C)C)oc2c(Nc2cccnc2)n1	-1.0%[70.6 µM]	70.8µM*	i	25.1µM*
Cc1ccc(C(CC(=O)N2CCc3ccccc3C2)c2cn(C)c3ccccc23)cc1 (centres undefined)	-17.9%	?	35.5µM*	?
O=C(CN1C(=O)NC(c2ccc(Cl)cc2)C2=C1COC2=O)NCCc1ccc(Cl)cc1 (centres undefined)	-25.6%	44.7µM*	i	?
CCOc1ccccc1C1NC(=O)N(CC(=O)Nc2ccc(F)cc2)C2=C1C(=O)OC2 (centres undefined)	-11.5%	-17.7%	i	?
O=C(NCC1CC1)c1noc(-c2ccccc2F)n1	-11.8%	-4.8%	39.8µM*	-6.9%
CCOc1ccc(NC(=O)c2cc3c(N4CCSCC4)nc(C)cn3n2)cc1	7.6%	-10.3%	i	-17.3%
Cc1ccc(-c2cc3c(=O)n(CCNC(=O)c4ccc[nH]c4=O)ccn3n2)cc1C	-13.9%	-7.1%	7.94µM*	-17.0%
Cc1nn(-c2ccccc2)c2c1C(C(C)C)N(C1CCN(C(=O)c3ccccn3)C1)C2=O (centres undefined)	nt	44.7µM*	nt	-21.5%
O=[S+]([O-])(NC1CCN(c2ccnc3ccnn23)CC1)c1cccc(C(F)(F)F)c1	nt	44.7µM*	nt	?
COc1cccc(C(=O)N2CCC3(CC2)CC(N(C)Cc2ccccc2)CCO3)c1 (centres undefined)	0.0%	-7.3%	i	i
O=C1NCc2ccccc2CC12CCN(Cc1ccc(F)cc1)C2 (centres undefined)	nt	?	nt	3.9%
